# Inconclusive results are not listed. A number with no mark means an inactive call. The source made the active and inactive calls. The call rests on the fitted dose curve; in most records, active means well fitted inhibition curve with a large enough effect; inconclusive means small, poorly fitted or top-dose-only effect; inactive means flat fitted curve, though single readings scatter.
# Test system: CRL-7250
# Assay: Cytotoxic Profiling of Annotated Libraries Using Quantitative High-Throughput Screening (AID 1296008); further: nearly all actives have a fitted effect of over 60% in size
# Details: Five cell lines viability, CellTiter-Glo ATP luminescence, 48-72 h; max response: hits give low values
# Outline: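 Compounds were pin-transferred onto cells and incubated 48 or 72 hr at 37 degree Celsius, 95% humidity. CellTiter-Glo was added, plates sat 10 min at room temperature, then ATP-coupled luminescence was imaged as the viability read-out.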
# On the % scale 0 is the no-effect control and ±100 the full control effect; potency means the concentration at half of the fitted maximal effect.
SMILES,max response [%],outcome,Potency
CC1(C)[C@@H](O)CC[C@]2(C)[C@H]3CC=C4[C@@H]5C[C@](C)(C(=O)O)CC[C@]5(C)CC[C@@]4(C)[C@]3(C)CC[C@@H]12,-5.83,,
COC1C(=O)CCC2(CO2)C1(O)C1(C)OC1CC=C(C)C (stereo unspecified),-21.3,,
CC1(C)CCCC2(C)C1C(O)C=C(CO)C2(O)CO (stereo unspecified),,inactive,
Cc1cccc(-c2[nH]c(Cc3cccc(C(N)=O)c3)nc2-c2ccc3nccnc3c2)n1,4.2,,
C[C@@H]1C[C@@H](O)[C@@]23CO[C@@H](O)[C@@H]2CCC[C@@H]3[C@@]12C[C@@H](c1ccoc1)OC2=O,0.0668,,
COc1cc(-c2ncn(/C=C\C(=O)OC(C)C)n2)cc(C(F)(F)F)c1,,,4.11 µM (active)
C/C=C(\C)C(=O)O[C@@H]1CC2[C@@H](CC=C3C[C@@H](O[C@H]4C[C@H](OC)[C@H](O[C@H]5C[C@H](OC)[C@H](O[C@@H]6O[C@H](C)[C@@H](O[C@H]7C[C@H](OC)[C@H](O[C@@H]8O[C@H](CO)[C@@H](O)[C@H](O)[C@H]8O)[C@@H](C)O7)[C@H](OC)[C@H]6O)[C@@H](C)O5)[C@@H](C)O4)CC[C@@]32C)[C@@]2(O)CC[C@H](C(C)=O)[C@@]12C (stereo partly specified),3.18,,
COc1cc(Br)c(Nc2nc(-c3c(C)nc4ncccn34)cs2)c(Br)c1,,,4.61 µM (active)
COC(=O)c1ccccc1O[C@@H]1O[C@H](CO)[C@@H](O)[C@H](O)[C@H]1O[C@@H]1O[C@@H](C)[C@H](O)[C@@H](O)[C@H]1O,,inactive,
CCOC(=O)CCN(C(=O)c1ccc2c(c1)nc(CNc1ccc(C(=N)N)cc1)n2C)c1ccccn1,2.71,,
Cc1cc(N2CCN([C@@H]3CN[C@H](C(=O)N4CCSC4)C3)CC2)n(-c2ccccc2)n1,-17.8,,
C=C[C@H]1C(O[C@@H]2O[C@H](CO)[C@@H](O)[C@H](O)[C@H]2O)OC=C2C(=O)N3CCc4c([nH]c5ccccc45)[C@H]3C[C@H]21 (stereo partly specified),,inactive,
C[C@@H]1CC[C@]2(C(=O)O[C@@H]3O[C@H](CO)[C@@H](O)[C@H](O)[C@H]3O)CC[C@]3(C)C(=CCC4[C@@]5(C)C[C@@H](O)[C@H](O)[C@@](C)(C(=O)O[C@H]6[C@H](O)C[C@@]7(C)C(CC[C@]8(C)C7CC=C7[C@H]9[C@](C(=O)O[C@@H]%10O[C@H](CO)[C@@H](O)[C@H](O)[C@H]%10O)(CC[C@@H](C)[C@@]9(C)O)CC[C@]78C)[C@@]6(CO)C(=O)O)C5CC[C@]43C)[C@@H]2[C@]1(C)O (stereo partly specified),,inactive,
O=C1C=CC(O)(/C=C/C(=O)OC[C@H]2O[C@@H](Oc3ccc(O)cc3)[C@H](O)[C@@H](O)[C@@H]2O)C=C1,0.651,,
CC(=O)O[C@@H]1[C@@H](O)[C@H](O[C@H]2CC[C@]34C[C@]35CC[C@]3(C)[C@@H]([C@@]6(C)CC[C@@H](C(C)(C)O)O6)[C@@H](O)C[C@@]3(C)[C@@H]5C[C@H](O[C@@H]3O[C@H](CO)[C@@H](O)[C@H](O)[C@H]3O)[C@H]4C2(C)C)OC[C@H]1O,1.83,,
CC1OC(OC2C(CO)OC(OCC3OC(OC(=O)C45CCC(C)(C)CC4C4=CCC6C7(C)CCC(OC8OC(CO)C(O)C(OC9OC(CO)C(O)C(O)C9O)C8O)C(C)(C)C7CCC6(C)C4(C)CC5)C(O)C(O)C3O)C(O)C2O)C(O)C(O)C1OC1OC(CO)C(O)C(O)C1O (stereo unspecified),-0.747,,

SMILES,max response [%],outcome,Potency
CC/C=C\CC1C(=O)C=CC1(CCCCCCCC(=O)O)OC(C)=O (stereo unspecified),-0.322,,
O=C(O)c1cc2cccc([N+](=O)[O-])c2[nH]1,-12.6,,
C=C(CO)C12OC1C1(C)C(=CC2=O)C(O)C(O)CC1C (stereo unspecified),-0.172,,
O=C(c1ccc2nccnc2c1)N1CCCCC1,-4.12,,
COc1cccc(Nc2ncnn3ccc(CN4CC[C@@H](N)[C@H](O)C4)c23)c1,,,8.2 µM (active)
C[C@@H]1CCC/C=C/[C@H]2CC(=O)C[C@@H]2[C@@H](O)/C=C/C(=O)O1,-3.74,,
CC(=O)O[C@@H]1[C@@H](OC(=O)/C=C/c2ccccc2)[C@@H](OC(C)=O)[C@H](O[C@H]2[C@@H]3C=CO[C@@H](O[C@@H]4O[C@H](CO)[C@@H](O)[C@H](O)[C@H]4O)[C@@H]3[C@@]3(CO)O[C@@H]23)O[C@H]1C,,inactive,
Cn1c(=O)cc(N2CCCC(N)C2)n(Cc2cc(F)ccc2C#N)c1=O (stereo unspecified),3.15,,
C=C(C(=O)OC)C1C(O)CC2(C)C(O)CCC(=O)C2C1O (stereo unspecified),-16.1,,
C/C=C/c1ccc2c(c1)[C@@H](C)[C@H](c1ccc(O)cc1)O2,-3.63,,
COc1cc(C(=O)O)ccc1OC1OC(CO)C(O)C(O)C1O (stereo unspecified),,inactive,
CCOc1cc(C)c(Cl)cc1S(=O)(=O)n1cnc2ccccc21,-6.19,,
CC(C)CCC[C@@H](C)[C@H]1CC[C@H]2[C@@H]3CC(=O)[C@H]4C[C@@H](O)CC[C@]4(C)[C@H]3CC[C@]12C,-2.74,,
O=S(=O)(c1ccccc1)c1cnc2c(N3CCNCC3)cccc2c1,1.33,,
C=C[C@H]1C(O[C@@H]2O[C@H](CO)[C@@H](O)[C@H](O)[C@H]2O)OC=C2C(=O)N3CCc4c([nH]c5ccccc45)C3CC21 (stereo partly specified),,inactive,
